Source: PMC8384837, “Expanding the binding specificity for RNA recognition by a PUF domain”

Key:
Test in all cases: yeast three-hybrid, YBZ-1, SC-Leu-His + 0.5 mM 3-AT, 4 days
Conditions in all cases: tags: N-Gal4 AD-HA kept; label: inside an RPR1-promoter hybrid RNA with tandem MS2 sites; ssRNA
PUM1 PUF domain R6-VYM = target: T1, PUM1 PUF domain R6-VYM (Homo sapiens, UniProt Q14671 828-1176, N1043V;Q1047M)
T1 sequence: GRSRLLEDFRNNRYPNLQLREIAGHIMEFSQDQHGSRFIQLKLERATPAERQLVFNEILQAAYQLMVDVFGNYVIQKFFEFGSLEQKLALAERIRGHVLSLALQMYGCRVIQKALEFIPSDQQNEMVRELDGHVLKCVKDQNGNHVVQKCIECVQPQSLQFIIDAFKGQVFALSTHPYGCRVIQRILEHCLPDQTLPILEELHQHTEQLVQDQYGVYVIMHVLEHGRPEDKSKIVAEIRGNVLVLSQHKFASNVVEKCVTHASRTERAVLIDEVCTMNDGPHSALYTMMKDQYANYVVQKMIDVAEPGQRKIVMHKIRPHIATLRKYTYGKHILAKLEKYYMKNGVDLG
Outline: (§1)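 Pumilio-1 PUF domain libraries, randomized at the three base-contacting residues of each repeat, were co-expressed with matching RNA elements from a centromeric plasmid in strain YBZ-1, which carries a LexA–MS2 coat fusion and a HIS3 reporter. Transformants grew for four days on SC-Leu (input) or on SC-Leu-His + 0.5 mM 3-AT (selection), and the repeat regions were PCR-amplified and Illumina-sequenced. The interaction score is the log change in variant frequency from input to selection. That logarithm is base 2, with a pseudocount of 1 where a variant was absent.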

PUM1 PUF domain R3-DFE = PUM1 PUF domain R3-DFE (Homo sapiens, UniProt Q14671 828-1176, C935D;R936F;Q939E)
Outline: as §1

PUM1 PUF domain R4-VHH = PUM1 PUF domain R4-VHH (Homo sapiens, UniProt Q14671 828-1176, N971V;Q975H)
Outline: as §1

PUM1 PUF domain R4-EHR = PUM1 PUF domain R4-EHR (Homo sapiens, UniProt Q14671 828-1176, N971E;Q975R)
Outline: as §1

PUM1 PUF domain R5-RSR = PUM1 PUF domain R5-RSR (Homo sapiens, UniProt Q14671 828-1176, C1007R;R1008S;Q1011R)
Outline: as §1

PUM1 PUF domain R5-SQS = PUM1 PUF domain R5-SQS (Homo sapiens, UniProt Q14671 828-1176, C1007S;R1008Q;Q1011S)
Outline: as §1

PUM1 PUF domain R8-PYH = PUM1 PUF domain R8-PYH (Homo sapiens, UniProt Q14671 828-1176, N1122P;Q1126H)
Outline: as §1

PUM1 PUF domain R1-KAS = PUM1 PUF domain R1-KAS (Homo sapiens, UniProt Q14671 828-1176, S863K;R864A;Q867S)
Outline: as §1

PUM1 PUF domain R1-RVQ = PUM1 PUF domain R1-RVQ (Homo sapiens, UniProt Q14671 828-1176, S863R;R864V)
Outline: as §1

PUM1 PUF domain R7-RFP = PUM1 PUF domain R7-RFP (Homo sapiens, UniProt Q14671 828-1176, S1079R;N1080F;E1083P)
Outline: as §1

GGCUAGAACUAGUGGAUCCCCCGGCGCCCGGCGGCUCGAGCCCGGGUAAGUGAAAAUAGUCUGCAUGCCGCCGGGCGCCAUGCCUGCAGGUCGACUCUAGAAAACAUG
binding signal (PUM1 PUF domain R6-VYM): 6.6 log2 enrichment (interaction score)

GGCUAGAACUAGUGGAUCCCCCGGCGCCCGGCGGCUCGAGCCCGGGUAAGUGUAAAUAGUCUGCAUGCCGCCGGGCGCCAUGCCUGCAGGUCGACUCUAGAAAACAUG
binding signal (PUM1 PUF domain R6-VYM): 2.8 log2 enrichment (interaction score)
binding signal (PUM1 PUF domain R3-DFE): 2.28 log2 enrichment (interaction score)

GGCUAGAACUAGUGGAUCCCCCGGCGCCCGGCGGCUCGAGCCCGGGUAAGUGUACAUAGUCUGCAUGCCGCCGGGCGCCAUGCCUGCAGGUCGACUCUAGAAAACAUG
binding signal (PUM1 PUF domain R4-VHH): 5.04 log2 enrichment (interaction score)
binding signal (PUM1 PUF domain R4-EHR): 3 log2 enrichment (interaction score)

GGCUAGAACUAGUGGAUCCCCCGGCGCCCGGCGGCUCGAGCCCGGGUAAGUGUUAAUAGUCUGCAUGCCGCCGGGCGCCAUGCCUGCAGGUCGACUCUAGAAAACAUG
binding signal (PUM1 PUF domain R5-RSR): 3.79 log2 enrichment (interaction score)

GGCUAGAACUAGUGGAUCCCCCGGCGCCCGGCGGCUCGAGCCCGGGUAAGUGUCAAUAGUCUGCAUGCCGCCGGGCGCCAUGCCUGCAGGUCGACUCUAGAAAACAUG
binding signal (PUM1 PUF domain R5-RSR): 4.48 log2 enrichment (interaction score)

GGCUAGAACUAGUGGAUCCCCCGGCGCCCGGCGGCUCGAGCCCGGGUAAGUGUGAAUAGUCUGCAUGCCGCCGGGCGCCAUGCCUGCAGGUCGACUCUAGAAAACAUG
binding signal (PUM1 PUF domain R5-SQS): 3.19 log2 enrichment (interaction score)

GGCUAGAACUAGUGGAUCCCCCGGCGCCCGGCGGCUCGAGCCCGGGUAAGCGUAAAUAGUCUGCAUGCCGCCGGGCGCCAUGCCUGCAGGUCGACUCUAGAAAACAUG
binding signal (PUM1 PUF domain R8-PYH): 3.67 log2 enrichment (interaction score)

GGCUAGAACUAGUGGAUCCCCCGGCGCCCGGCGGCUCGAGCCCGGGUAAGUGUAAAUUGUCUGCAUGCCGCCGGGCGCCAUGCCUGCAGGUCGACUCUAGAAAACAUG
binding signal (PUM1 PUF domain R1-KAS): 3.9 log2 enrichment (interaction score)
binding signal (PUM1 PUF domain R1-RVQ): 4.43 log2 enrichment (interaction score)

GGCUAGAACUAGUGGAUCCCCCGGCGCCCGGCGGCUCGAGCCCGGGUAAGUCUAAAUAGUCUGCAUGCCGCCGGGCGCCAUGCCUGCAGGUCGACUCUAGAAAACAUG
binding signal (PUM1 PUF domain R7-RFP): 5.14 log2 enrichment (interaction score)

GGCUAGAACUAGUGGAUCCCCCGGCGCCCGGCGGCUCGAGCCCGGGUAAGUGUAUAUAGUCUGCAUGCCGCCGGGCGCCAUGCCUGCAGGUCGACUCUAGAAAACAUG
binding signal (PUM1 PUF domain R4-EHR): 3.83 log2 enrichment (interaction score)

GGCUAGAACUAGUGGAUCCCCCGGCGCCCGGCGGCUCGAGCCCGGGUAAGUGUAAAUCGUCUGCAUGCCGCCGGGCGCCAUGCCUGCAGGUCGACUCUAGAAAACAUG
binding signal (PUM1 PUF domain R1-RVQ): 4.56 log2 enrichment (interaction score)
